# This excerpt belongs to a sample that is enriched for hits.
# Tgondii IFNg = inhibitors of Toxoplasma gondii growth with IFN-gamma; activity change, negative = inhibition, % (test concentration not listed); actives 3.8% (n = 69,000); Toxoplasma gondii growth in IFN-gamma-treated host cells; stronger effect = lower value; in the data active means activity change below about -70%, passing the limit was not always enough;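 further: host cells are HeLa cells infected with Toxoplasma gondii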
# * marks the source's active call; other numbers are inactive results; i = inactive; ! = not confirmed by another sample.
SMILES,Tgondii IFNg
COc1ccc(-c2nc3c(s2)CN(S(=O)(=O)c2ccccc2Cl)CC3)cc1,-86*
COc1ccc(-c2[nH]ncc2CN(Cc2ccc(C)o2)CC2CCCO2)cc1 (stereo not given),-19
Cc1c(-c2csc(-c3ccc(Cl)cc3)n2)sc2ccccc12,35
Cc1c(C(=O)NCCS(=O)(=O)N(C)C)sc2ccccc12,4
COc1ccc(-c2nc(-c3ccncc3)[nH]c(=O)n2)cc1,44
Cc1ccc(-c2nc(C(=O)NC(C)C)c3n2CCCCC3)cc1,-78*
CCNC(=O)c1nc(Nc2ccccc2)c2ccccc2n1,-27
FC(F)(F)c1cccc(CN(Cc2ccccn2)CC2CCCO2)c1 (stereo not given),-10
COCCN1C(=O)CCc2cc(NS(=O)(=O)c3ccc(F)c(C)c3)ccc21,-20
CCOc1cc2c(cc1CN1CCCC3(C1)OCCc1cnc(C)nc13)OCO2 (stereo not given),14
O=C(CN1CCN(S(=O)(=O)N2CCCC2)CC1)Nc1ccc2ncccc2c1,4
Cn1cccc1C(=O)NCc1cnc2n1CCN(Cc1ccccc1)C2,4
CC(C)CN1C(=O)CCc2cc(NS(=O)(=O)c3cccc(Cl)c3)ccc21,-80*
O=C(Cn1ncc2c(N3CCN(c4ccccn4)CC3)ncnc21)Nc1ccc(Br)cc1,-15
CN1CCN(C(=O)COCC2COc3ccccc3O2)C(c2ccccc2)C1 (stereo not given),0
COc1ccc(-c2nc(Cn3ccn4nc(-c5ccc(OC)c(OC)c5)cc4c3=O)c(C)o2)cc1,-35
CCOc1ccc(-c2cnc(-c3nccn3CC)[nH]2)cc1OCC,-81*
COc1ccc(-c2nc(C)c(CCNS(=O)(=O)c3ccc(-c4ccccc4)cc3)s2)cc1OC,-118*
CN1Cc2c(C(=O)NC3CCCCC3)ncn2-c2ccccc2S1(=O)=O,23
CC1(C)Cc2nc3sc4c(Cl)ncnc4c3cc2CS1,42
CCc1ccc(CN2CCN(c3cc(C(N)=O)ccn3)CC2)nc1,0
CCc1nc(-c2ccccc2)n2ccn(CC#N)c(=O)c12,-44
Cc1ccc(-c2nnc(-c3nc(NCc4ccco4)c4ccccc4n3)o2)cc1,35
CCCCOc1ccccc1-c1cc2c(=O)n(Cc3nc(-c4ccc(OC)cc4)oc3C)ccn2n1,-60
COc1ccccc1-c1noc(Cc2ccc3c(c2)OCO3)n1,7
SMILES,Tgondii IFNg
CC1=C(C(=O)Nc2ccc(C)cc2)C2(CCN(S(C)(=O)=O)CC2)OC1=O,43
CC(=O)NCCC1CCCCN1Cc1ccccc1-c1ccccc1 (stereo not given),2
Cc1cccc(-c2nnc(-c3nc(NCc4ccc(F)cc4)c4ccccc4n3)o2)c1,-59
CC(C)c1nc2cc(NC(=O)c3ccc(OCCN4CCCC4=O)cc3)ccc2n1C,-25
COc1ccc(-c2nc(C)c(CCNC(=O)C(=O)Nc3c(C)cccc3C)s2)cc1OC,-15
COC(=O)c1sccc1S(=O)(=O)Nc1ccc(C)cc1,11
COc1ccc(-c2nc3c(s2)CN(S(=O)(=O)Cc2ccccc2)CC3)cc1OC,-35
COc1ccc(CNc2nc(-c3ccc(OC)cc3)nc3ccccc23)cc1,-42
Cc1ccc(-c2nc(Cn3nnc(C(=O)NCCc4ccccc4)c3C)c(C)o2)cc1,-49
CN(Cc1nc2ccccc2[nH]1)C(=O)CCCCN1Cc2ccccc2C1=O,-14
CCN(CC)Cc1cn2c(n1)CN(Cc1c(C)noc1C)CC2,8
CO[C@H]1CN(C)C(=O)c2cc(NC(=O)c3nc4ccccc4s3)ccc2OC[C@H](C)NC[C@@H]1C,-17
CCN1c2cc(C)ccc2-n2cccc2C12CCN(C(=O)Nc1ccccc1C)CC2,15
CCCN1C(=O)CCc2cc(NC(=O)c3ccc(C)cc3)ccc21,-47
O=C(NCCc1csc(-c2ccccc2)n1)C1CCN(S(=O)(=O)c2cccs2)CC1,-34
O=C(CSc1nccc2ccccc12)NCc1noc(-c2ccccc2)n1,-23
COc1cc([C@@H]2c3cc4c(cc3[C@@H](O[C@@H]3O[C@@H]5CO[C@@H](c6cccs6)O[C@H]5[C@H](O)[C@H]3O)[C@H]3COC(=O)[C@H]23)OCO4)cc(OC)c1O,-71*
CNCCC(Oc1ccc(C(F)(F)F)cc1)c1ccccc1 (stereo not given),-86*!
CCOc1cccc(C2c3[nH]c4ccccc4c3CCN2C(=O)c2cccc(OC)c2)c1 (stereo not given),-103*
COc1ccc2c(c1)CCC1C2CCC2(C)C(=O)CCC12 (stereo not given),-14
c1cc(-c2cnn3cc(-c4ccc(OCCN5CCCCC5)cc4)cnc23)ccn1,-75*
CN(CCNC(=O)c1cnc(-c2ccccc2)nc1)S(C)(=O)=O,5
Cc1noc(-c2ccccc2OCC(=O)N2CCCN(c3ccccn3)CC2)n1,-2
COc1ccccc1C(=O)Nc1ccc2c3c(cccc13)CC2,-102*
C[C@@H]1CN([C@H](C)CO)C(=O)c2cc(NS(=O)(=O)c3ccc(Cl)cc3)ccc2O[C@@H](C)CCCCO[C@@H]1CN(C)C(=O)CCCN(C)C,-16
SMILES,Tgondii IFNg
C=CCOCC1c2nnn(CC)c2CCN1C(=O)c1cscn1 (stereo not given),-27
Cc1ccc(-c2nc(Cn3nnc(C(=O)NCc4ccc(C(C)C)cc4)c3C)c(C)o2)cc1,-9
COc1ccc(-c2cn3cc(C)ccc3n2)cc1,317
Nc1c2ccccc2nc2ccccc12,-73*!
CN(C)CCC1(c2ccc(Cl)cc2)Cc2ccccc2C(=O)O1 (stereo not given),14
CC1CCN(Cc2ccc(C(=O)N3CC(c4cccnc4)C3)o2)CC1,-6
Cc1noc(C)c1NC(=O)Nc1ccc2c(c1)C(=O)N([C@@H](C)CO)C[C@@H](C)[C@@H](CN(C)S(=O)(=O)c1cccs1)OCCCC[C@@H](C)O2,3
CC(=O)c1ccc2c(c1)N(CCCN(C)C)c1ccccc1S2,11
N#Cc1cccc(CN2CCc3ncc(Cn4cccn4)n3CC2)c1,4
CCN1C(=O)CCc2cc(NS(=O)(=O)c3ccc4c(c3)OCCO4)ccc21,-54
Cc1cc(C)n(CCNC(=O)c2n[nH]c3c2CCC3)c(=O)n1,3
COCCOC(=O)C1=C(C)NC(C)=C(C(=O)OC/C=C/c2ccccc2)C1c1cccc([N+](=O)[O-])c1 (stereo not given),-73*!
CCc1ccccc1-c1cccc(N2CCNCC2)n1,-6
COc1ccc(-c2nc3c(s2)CN(C(=O)Nc2ccc(C)cc2C)CC3)cc1,53
O=C(O)c1cc(-c2ccccc2)c(C(F)(F)F)s1,19
O=c1c(C(c2cccnc2)c2c(O)nc3n(c2=O)CCS3)c(O)nc2n1CCS2,13
COc1ccccc1C1(C)CCc2oc3ccc(Br)cc3c2-c2oc(C)cc21 (stereo not given),10
CC(C)c1csc(NC(=O)CCC(=O)N2CC(=O)Nc3ccccc32)n1,-5
O=S(=O)(Oc1ccc2nonc2c1)c1ccc(Cl)cc1Cl,66
CCCN1C(=O)CCc2cc(NC(=O)c3cc(F)cc(F)c3)ccc21,-52
Cc1ccc(S(=O)(=O)NC(=O)N2CCCN(c3c(Cl)cncc3Cl)CC2)cc1,3
CC(C)C(=O)NC1COC2(CCN(C(=O)Cc3ccccn3)CC2)C1 (stereo not given),-2
CC(=O)N1CC2(CCN(C(=O)Cc3ccc4c(c3)OCO4)CC2)CC1C(=O)O (stereo not given),3
COc1ccc(S(=O)(=O)N2CC3(CN(C(=O)CN(C)C)[C@@H](CO)c4c3c3ccc(OC)cc3n4C)C2)cc1,-28

# High-throughput results as filed in PubChem.
